Among the test systems are NCI-H23 lung; NCI-H322M lung; HOP-62 NSCLC; NCI-H460 lung; HOP-92 NSCLC; NCI-H522 lung; A549/ATCC NSCLC; 786-0 renal; DU-145 prostate; K-562 leukemia; MALME-3M melanoma; MDA-MB-231 breast; RXF 393 renal; SF-268 CNS; SF-295 CNS; SF-539 CNS; UACC-257 melanoma; M14 melanoma; COLO 205 colon.
Common to all, as to experiment: NCI-60 one-dose screen, 48 h (100 = growth as untreated, 0 = no growth, -100 = all killed)
What all share (settings): 10 µM unless noted

This is part of a sample that, as a whole, favours compounds with a hit. Of some 83,000 tested, about 20% had one in any assay.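 A percent growth of 40 corresponds to 60% growth inhibition; 0 means no net growth; -100 means all cells died. Active threshold: below 10.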 Values without a mark were called inactive. The source made the active and inactive calls.

Take `Cc1cccc(C)c1NCc1nnc(-c2ccco2)o1`: the growth in the experiment with NCI-H23 lung is 89%; with NCI-H322M lung, 91.1%; in the experiment with HOP-62 NSCLC, 80.2%; in the experiment on NCI-H460 lung, 97%; in the experiment on HOP-92 NSCLC, 83.4%; in the experiment with NCI-H522 lung it was 72.8%. The growth in the experiment with A549/ATCC NSCLC was 86.8%; in the experiment with 786-0 renal it was 105%; with DU-145 prostate, 99.9%; in the experiment with K-562 leukemia, 100%; with MALME-3M melanoma, 85.2%; with MDA-MB-231 breast, 79.7%. Moreover, the growth in the experiment with RXF 393 renal is 102%; in the experiment on SF-268 CNS it was 93.5%; in the experiment on SF-295 CNS, 92.4%; with SF-539 CNS, 97.7%; with UACC-257 melanoma it was 98.7%; in the experiment with M14 melanoma, 99%.

On to `c1ccc(-c2cn3ccnc3c(-c3ccc4c(c3)ncn4C3CCCCC3)n2)cc1`, for which the growth is 103% in the experiment on NCI-H23 lung; 97.1% in the experiment on NCI-H322M lung; 87.1% with HOP-62 NSCLC; 104% in the experiment with NCI-H460 lung; 89.1% in the experiment on HOP-92 NSCLC; 83.9% in the experiment on NCI-H522 lung. In addition, the growth was 91% with A549/ATCC NSCLC; 91.8% with 786-0 renal; 99.7% in the experiment with COLO 205 colon; 97.4% in the experiment on DU-145 prostate; 68.9% in the experiment on K-562 leukemia; 120% in the experiment on MALME-3M melanoma. For the same compound, the growth in the experiment with MDA-MB-231 breast is 93.4%; in the experiment on RXF 393 renal, 76.7%; with SF-268 CNS, 98.7%; in the experiment with SF-295 CNS, 101%; in the experiment with SF-539 CNS, 97.8%; in the experiment with UACC-257 melanoma, 110%. Besides, the growth with M14 melanoma was 98.4%.

As to `C=C1C(=O)O[C@H]2[C@H]1CC/C(COC(=O)c1c[nH]c3ccccc13)=C\CC[C@@]1(C)O[C@@H]21`, the growth with NCI-H23 lung was -52.9% (active); in the experiment with NCI-H322M lung, 16%; in the experiment with HOP-62 NSCLC, -43.3% (active); in the experiment with NCI-H460 lung, 2.46% (active); in the experiment with HOP-92 NSCLC, -59.7% (active); in the experiment with NCI-H522 lung it was -66.7% (active). Besides, the growth was -7.16% (active) in the experiment with A549/ATCC NSCLC; -92% (active) in the experiment on 786-0 renal; -53.5% (active) with COLO 205 colon; -68.6% (active) in the experiment on DU-145 prostate; -16.1% (active) in the experiment on K-562 leukemia; -73.7% (active) with MALME-3M melanoma. Besides, the growth in the experiment on MDA-MB-231 breast was -68.8% (active); with RXF 393 renal, -90.6% (active); in the experiment on SF-268 CNS, -40.8% (active); in the experiment with SF-295 CNS, 50.2%; in the experiment on SF-539 CNS, -61.3% (active); in the experiment with UACC-257 melanoma, -58.8% (active). Moreover, the growth with M14 melanoma was -64.7% (active).

Consider `COc1ccc2nc(-c3ccc(OC)c(OC)c3)cc(-c3nnc(SCC(=O)Nc4ccc(C(C)=O)cc4)o3)c2c1`, for which the growth in the experiment with NCI-H23 lung was 104%; with NCI-H322M lung it was 103%; with HOP-62 NSCLC, 107%; in the experiment with NCI-H460 lung it was 105%; in the experiment on HOP-92 NSCLC, 116%; in the experiment with NCI-H522 lung, 88.3%. Besides, the growth in the experiment with A549/ATCC NSCLC is 94%; in the experiment on 786-0 renal it was 101%; in the experiment on COLO 205 colon, 116%; with DU-145 prostate it was 108%; with K-562 leukemia, 99.2%; in the experiment on MALME-3M melanoma, 109%. The growth with MDA-MB-231 breast was 99.5%; with RXF 393 renal it was 102%; with SF-268 CNS it was 104%; with SF-295 CNS it was 100%; in the experiment with SF-539 CNS, 96%; in the experiment with UACC-257 melanoma it was 101%. The growth with M14 melanoma was 105%.

For the compound `C=C1C(=O)O[C@H]2[C@H]1CC/C(COC(=O)CCCCC(=O)OC/C1=C/CC[C@@]3(C)O[C@H]3[C@H]3OC(=O)C(=C)[C@@H]3CC1)=C\CC[C@@]1(C)O[C@@H]21`, the growth is 65.2% in the experiment with NCI-H23 lung; 105% with NCI-H322M lung; 86.8% with HOP-62 NSCLC; 99.3% with NCI-H460 lung; 61.1% in the experiment with HOP-92 NSCLC; -36.9% (active) with NCI-H522 lung. Moreover, the growth in the experiment with A549/ATCC NSCLC is 94.9%; with 786-0 renal it was 68%; in the experiment on COLO 205 colon, -18.9% (active); in the experiment on DU-145 prostate, 56.2%; in the experiment on K-562 leukemia it was 9% (active); in the experiment on MALME-3M melanoma, 25.5%. For the same compound, the growth in the experiment with MDA-MB-231 breast was 29.5%; in the experiment with RXF 393 renal, -44.1% (active); in the experiment with SF-268 CNS, 82.2%; in the experiment with SF-295 CNS, 101%; with SF-539 CNS, 46.5%; in the experiment with UACC-257 melanoma, 81.9%. In the experiment with M14 melanoma, the growth was 47.8%.

For the compound `c1ccc2c3c([nH]c2c1)C(c1ccc(C2NCCc4c2[nH]c2ccccc42)cc1)NCC3` (stereo unspecified), the growth with NCI-H23 lung was 72.4%; in the experiment on NCI-H322M lung, -1.54% (active); in the experiment with HOP-62 NSCLC it was -70.3% (active); with NCI-H460 lung, -71.6% (active); with HOP-92 NSCLC, 20.8%; in the experiment on NCI-H522 lung it was -72.4% (active). Besides, the growth in the experiment with A549/ATCC NSCLC was -85.1% (active); with 786-0 renal, -68.1% (active); with COLO 205 colon it was -81.5% (active); in the experiment on DU-145 prostate, -35.1% (active); in the experiment with K-562 leukemia, -57.6% (active); in the experiment with MALME-3M melanoma, -50.3% (active). Further, the growth is -56.2% (active) in the experiment on MDA-MB-231 breast; 33.9% with RXF 393 renal; -29.2% (active) in the experiment on SF-268 CNS; -72.2% (active) with SF-295 CNS; -15.5% (active) in the experiment with SF-539 CNS; -41.7% (active) with UACC-257 melanoma. Moreover, the growth in the experiment with M14 melanoma was -84.9% (active).

As for `COc1ccc([C@H]2[C@@H](F)C(=O)N2c2cc(OC)c(OC)c(OC)c2)cc1F`, the growth in the experiment with NCI-H23 lung is 21.3%; with NCI-H322M lung, 46.4%; in the experiment on HOP-62 NSCLC, 31.8%; in the experiment with NCI-H460 lung it was 7.06% (active); with HOP-92 NSCLC, 32.3%; in the experiment with NCI-H522 lung, -8.46% (active). Moreover, the growth is 15.3% in the experiment on A549/ATCC NSCLC; 22.9% in the experiment on 786-0 renal; -68% (active) in the experiment with COLO 205 colon; 9.46% (active) with DU-145 prostate; 9.45% (active) in the experiment on K-562 leukemia; 74% with MALME-3M melanoma. Also, the growth is 19.6% in the experiment with MDA-MB-231 breast; 28.8% in the experiment with RXF 393 renal; 33.1% in the experiment with SF-268 CNS; 18.6% in the experiment on SF-295 CNS; 4.17% (active) with SF-539 CNS; 38.7% in the experiment on UACC-257 melanoma. Also, the growth with M14 melanoma is 1.91% (active).

Consider `COC1=CC=CC2(OC)C3(O)CCCc4cccc(c43)N3C(=O)COC132` (stereo unspecified), for which the growth was 96.1% in the experiment on NCI-H23 lung; 101% in the experiment on NCI-H322M lung; 102% with HOP-62 NSCLC; 105% with NCI-H460 lung; 89.9% in the experiment on HOP-92 NSCLC; 78.8% in the experiment on NCI-H522 lung. Besides, the growth was 90.8% in the experiment on A549/ATCC NSCLC; 102% in the experiment on 786-0 renal; 107% in the experiment with COLO 205 colon; 106% in the experiment with DU-145 prostate; 92.5% with K-562 leukemia; 92.9% in the experiment on MALME-3M melanoma. Besides, the growth is 98.5% in the experiment on MDA-MB-231 breast; 104% in the experiment on RXF 393 renal; 98.4% with SF-268 CNS; 106% in the experiment on SF-295 CNS; 98% in the experiment on SF-539 CNS; 101% in the experiment on UACC-257 melanoma. In addition, the growth in the experiment with M14 melanoma is 99.1%.
